Each structure is given as a SMILES string. “And” between values parts separate entries of the source, which are not always exact repeats. Equal entries are not always repeated. The panel holds about 83,000 compounds, 20% with a hit somewhere; the sample as a whole holds those more often.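 Activity criterion: percent growth below 10, measured after cells in 96-well plates were exposed to a single compound concentration for 48 hours.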 The source made the active and inactive calls.

The subject of the assay is MDA-MB-468 breast. The experiment in a line: NCI-60 one-dose screen, 48 h (100 = growth as untreated, 0 = no growth, -100 = all killed). Particulars: 10 µM unless noted.
Regarding `CCCCC(C=O)(C=C=C(C)C)CC` (stereo not given), the growth is 108% (inactive).
Consider `CSc1nc(-c2cccc(NC(=O)CCl)c2)c(C#N)c(=O)n1C`, for which the growth was -4.77% (active).
To `C#C[C@]1(O)CC[C@H]2[C@@H]3CC=C4c5sc(Nc6ccc(Cl)cn6)nc5CC[C@]4(C)[C@H]3CC[C@@]21C` belongs 68.4% (inactive).
Turning to `COc1ccc([C@H]2c3[nH]c4ccccc4c3C[C@H]3C(=O)N(C4CCN(Cc5c(Cl)cccc5Cl)CC4)CC(=O)N23)c(OC)c1`, the growth is 92.8% (inactive).
To `Fc1cccc(CNc2c3ccccc3nc3ccccc23)c1F` belongs 22% (inactive); to `O=c1[nH]nc(-c2ccc(Cl)cc2)cc1Cc1cccc([N+](=O)[O-])c1`, 102% (inactive); to `O=C(Nc1ccc(N2CCNCC2)cn1)c1[nH]ncc1Nc1ncnc2sccc12`, -59.5% (active).
In the case of `O=C(O[C@@H]1Cc2c(O)cc(O)cc2O[C@@H]1c1cc(O)c(O)c(O)c1)c1cc(O)c2c(c1)OCO2`, the growth is 109% (inactive).
Turning to `O=C1/C(=C/c2ccc([N+](=O)[O-])s2)Oc2ccc(Br)cc21`, the growth was -40.2% (active).
Regarding `CC(Nc1ncnc2ccc(-c3cnc(N)nc3)cc12)c1ccccc1` (stereo not given), the growth was -28.6% (active).
To `CC1CC(C)S(=O)(=O)C1` (stereo not given) belongs 112% (inactive); to `CCOc1cccc(/C=N/NC(=O)c2cccc(Nc3ccnc(C(F)(F)F)c3)c2)c1O`, 31.4% (inactive).
To `Cc1cc(C#Cc2ccccc2)ccc1-n1c(/C=C/c2ccc(F)cc2)nc2ccccc2c1=O` belongs 49.3% (inactive); to `CCOc1nc(-c2ccccc2)cc2c(O)c(C(=O)n3nc(C)cc3C)[nH]c(=O)c12`, 99.1% (inactive); to `O=C(Nc1ccc(Cl)c(Cl)c1)Nc1ccc(Cl)c([N+](=O)[O-])c1`, -19% (active).
To `Oc1ccccc1-c1nnc(CNc2ccc(Cl)cc2)o1` belongs -2.17% (active); to `COc1cc(Cl)ccc1C`, 64.9% (inactive).
For the compound `CN1CCN(CC(=O)Nc2cccc(-n3cc(-c4ccncc4)c(-c4ccc(Cl)c(O)c4)n3)c2)CC1`, the growth was 10.7% (inactive).
Turning to `O=c1cc(/C=N\Nc2nc(-c3ccc(Cl)cc3Cl)cs2)c2cc(Cl)ccc2o1`, the growth was 102% (inactive).
For `COC(=O)C(CC(=O)c1ccc(-c2ccccc2)cc1)c1ccccc1` (stereo not given), the growth was 52.5% (inactive).
As for `O=C(CS)OCC(COC(=O)CS)(COC(=O)CS)COC(=O)CS`, the growth is 78.8% (inactive).
In the case of `C#C[C@]1(O)CC[C@H]2[C@@H]3CC=C4c5sc(N=C(N)N)nc5CC[C@]4(C)[C@H]3CC[C@@]21C`, the growth is -31.7% (active).
With `NS(=O)(=O)c1ccc(CN2C(=O)c3cccc4cccc(c34)C2=O)cc1`, the growth is 98.2% (inactive).
`COc1ccc(C2CC(c3ccc(OC)cc3OC)=NN2c2ccc(S(N)(=O)=O)cc2)cc1` (stereo not given): the growth was 64.8% (inactive).
`O=C1NC(=O)C2C(=O)NC(=O)C1C21CCc2ccccc21` (stereo not given): the growth is 101% (inactive).
With `CO[C@H]1/C=C/O[C@@]2(C)Oc3c(C)c(O)c4c(O)c(c(/C=N/N5C(C)CN(Cc6ccccc6)CC5C)c(O)c4c3C2=O)NC(=O)/C(C)=C\C=C\[C@H](C)[C@H](O)[C@@H](C)[C@@H](O)[C@@H](C)[C@H](OC(C)=O)[C@@H]1C` (stereo not given in full), the growth was 65.1% (inactive).
To `COc1ccc(N2C(=O)/C(=C/C(Cl)=C/c3ccc([N+](=O)[O-])cc3)SC2=S)cc1` belongs -11.8% (active); to `CCOc1ccc2c(c1)/C(=C\C=C\C1CC(C)C3CC(OCC)CCC3N1CC)CC(C)N2CC` (stereo not given), -37.3% (active); to `Cc1c(C(=O)/C=C/c2csc3ccccc23)[n+](=O)c2ccccc2n1[O-]`, -16.5% (active).
The figure for `O=C1C(=O)/C(=C/c2ccccc2)CCCCCC/C1=C/c1ccccc1` is 65.7% (inactive); for `S=c1[nH]nc(-c2cc3ccc2CCc2ccc(cc2)CC3)n1C1CC1` it is 106% (inactive); for `CC1(C)CC(=O)C(c2c(-c3ccccc3)[nH]c3[nH]c(=S)[nH]c(=O)c23)=C(O)C1` it is 109% (inactive).
Consider `Cc1ccc(O)c(C(=O)O)c1`, for which the growth is 106% (inactive).
The figure for `c1ccc2c(c1)CCCc1nnc3nc4ccccc4n3c1-2` is 29.9% (inactive).
Consider `Cc1c(C)c2c(c(C)c1OC(=O)CCC(=O)[O-])CCC(C)(CCCCCCCCCCC[P+](c1ccccc1)(c1ccccc1)c1ccccc1)O2` (stereo not given), for which the growth was -70.4% (active).
As for `CCCCCC(CCC)COC(=O)c1ccc(OC)cc1` (stereo not given), the growth was 104% (inactive).
To `Nc1nc(=S)c2ncn(C3OC(CO)C(O)C3O)c2[nH]1` (stereo not given) belongs 114% (inactive) and -12.1% (active); to `Clc1ccc(C(Cn2ccnc2)OCc2ccsc2Cl)c(Cl)c1` (stereo not given), 9.75% (active); to `CCCCn1cnc2c(=O)[nH]cnc21`, 104% (inactive).
On to `COc1cc2nc(Cl)nc(Nc3cccc(C(=O)/C=C/c4ccc(F)cc4)c3)c2cc1OC`, for which the growth is 74.3% (inactive).

Values taken from PubChem BioAssay (NCI).
